Hits are enriched below; roughly 7.6% of the tested compounds scored in any of these assays.
SW480 rerep – inducers of DNA re-replication in SW480 colon cancer cells; Potency, µM (highest dose often 46.1 µM), for the others: at the highest dose re-replication activation, hits mostly activators; 1.8% of 340,000 active; SW480 DNA re-replication, Hoechst DNA content imaging, 48 h; also: potency is read from the fitted curve at half-maximal effect; % of control where 0% means no effect; nearly all actives have a fitted effect of over 55% in size
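SW480 cells exposed to compounds for 48 hr at 37 C, 5% CO2, then Hoechst-stained 40 min. Nuclear DNA content imaged by fluorescence scanning (405 nm excitation, 500-530 nm emission); re-replication scored as increased high-intensity nuclei.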
KB-3-1 cytotox – kills parental KB-3-1 adenocarcinoma cells; KB-3-1 viability, CellTiter-Glo ATP luminescence, 72 h; Potency, µM (highest dose often 46.1 µM), actives largely listed as cytotoxic; 1.4% of 400,000 active; also: potency is read from the fitted curve at half-maximal effect; % is scaled to controls: 0 for no effect and ±100 for the full control effect; nearly all actives have a fitted effect of over 60% in size
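Luminescent ATP read-out (CellTiter-Glo) measures survival of drug-naive KB-3-1 cells after 72 h compound exposure at 37 °C. Titration series was screened from lowest to highest concentration, with DMSO vehicle plates as background controls.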
KCNH2 3.1 inh – KCNH2 3.1 (human) potassium channel inhibition; AID 720553; 0.95% of 340,000 active; U2OS KCNH2 3.1, thallium flux FluxOr; active compounds read low; activity change, % (tested at about 1.8 µM);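 active = maximum activity change below -70%; inconclusive = maximum activity change from -70% to -50%; inactive = maximum activity change above -50%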;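 also: thallium influx rate constant from kinetic fluorescence after stimulation buffer; % is scaled to controls: 0 for no effect and ±100 for the full control effect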
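Normalized rate constant (relative to positive and negative DMSO controls) derived from a 2 min kinetic fluorescence read after stimulation; U2OS cells expressing the 3.1 isoform via virus at 1.77 x 10^8 /mL.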
KB-V1 cytotox – KB-V1 MDR subline cytotoxicity | KB-V1 MDR cells viability, CellTiter-Glo, 72 h | Potency, µM (titrated, usually from 46.1 µM), usual class: cytotoxic | 3.4% of 400,000 active | AID 1347076; also: potency is read from the fitted curve at half-maximal effect; % is scaled to controls: 0 for no effect and ±100 for the full control effect; nearly all actives have a fitted effect of over 60% in size
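KB-V1 cells (P-gp-expressing MDR subline of KB-3-1) in phenol-red-free DMEM with 10% FBS were exposed to library compounds over a concentration series for 72 h at 37 degrees C. Viability read by CellTiter-Glo luminescence; concentration-effect curves fitted after normalization.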
hERG WT inh – KCNH2 (human, wildtype) channel inhibition. Q12809. U2OS, BacMam KCNH2, thallium flux FluxOr; active compounds read low. activity change, % at 1.84 µM. 0.37% of 340,000 active. AID 720551;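 active = maximum activity change below -70%; inconclusive = maximum activity change between -70% and -50%; inactive = maximum activity change above -50%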; also: % is scaled to controls: 0 for no effect and ±100 for the full control effect
Target sequence (Q12809 whole entry, looked up): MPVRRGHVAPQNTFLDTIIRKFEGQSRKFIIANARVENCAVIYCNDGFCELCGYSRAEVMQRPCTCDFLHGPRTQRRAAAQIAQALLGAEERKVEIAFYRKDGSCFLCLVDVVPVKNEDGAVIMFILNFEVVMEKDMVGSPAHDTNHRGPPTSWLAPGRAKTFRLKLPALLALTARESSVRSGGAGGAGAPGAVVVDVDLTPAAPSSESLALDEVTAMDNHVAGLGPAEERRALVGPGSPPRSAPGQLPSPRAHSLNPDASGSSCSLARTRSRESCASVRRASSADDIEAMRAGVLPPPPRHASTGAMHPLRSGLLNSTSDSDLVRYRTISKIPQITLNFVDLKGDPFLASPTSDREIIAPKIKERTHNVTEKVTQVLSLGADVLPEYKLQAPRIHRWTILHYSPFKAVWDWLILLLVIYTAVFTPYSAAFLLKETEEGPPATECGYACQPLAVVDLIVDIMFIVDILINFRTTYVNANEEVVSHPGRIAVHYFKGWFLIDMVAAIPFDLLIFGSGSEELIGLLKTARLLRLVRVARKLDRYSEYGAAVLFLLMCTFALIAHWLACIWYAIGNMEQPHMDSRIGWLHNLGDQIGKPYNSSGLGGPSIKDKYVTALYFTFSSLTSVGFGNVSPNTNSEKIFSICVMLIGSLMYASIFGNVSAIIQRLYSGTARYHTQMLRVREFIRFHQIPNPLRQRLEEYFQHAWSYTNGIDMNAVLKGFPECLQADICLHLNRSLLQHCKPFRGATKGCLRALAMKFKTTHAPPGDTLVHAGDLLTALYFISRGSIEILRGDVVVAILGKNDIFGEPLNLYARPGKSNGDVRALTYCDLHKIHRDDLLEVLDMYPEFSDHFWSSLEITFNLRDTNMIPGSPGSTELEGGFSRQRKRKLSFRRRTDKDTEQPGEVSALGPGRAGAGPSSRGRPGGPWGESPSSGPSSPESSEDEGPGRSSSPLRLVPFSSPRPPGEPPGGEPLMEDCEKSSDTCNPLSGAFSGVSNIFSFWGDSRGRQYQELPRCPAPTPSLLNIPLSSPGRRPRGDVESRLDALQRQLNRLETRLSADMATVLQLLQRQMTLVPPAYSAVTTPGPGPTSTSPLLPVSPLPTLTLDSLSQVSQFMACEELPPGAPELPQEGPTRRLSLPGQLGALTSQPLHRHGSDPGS
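U2OS cells transduced with wild-type KCNH2 virus are loaded with FluxOr dye for 45 min, and thallium flux is measured in kinetic reads before and after stimulation buffer. Rate constants are normalized to DMSO controls.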
MCF10A rereplic – inducers of DNA re-replication in MCF 10A breast cells. AID 624296. 2.9% of 350,000 active. Potency, µM (highest dose often 46.1 µM), for inactives: at the top dose activity, positive = re-replication, most hits filed as activators. MCF 10A DNA re-replication, Hoechst nuclear intensity, 48 h; also: potency is read from the fitted curve at half-maximal effect; % of control where 0% means no effect; nearly all actives have a fitted effect of over 50% in size
Numbers without * were called inactive; i = inactive; ? = inconclusive; . = not tested or not shown. Unless noted, calls follow the shape of the dose curve; as a rule, active = well fitted curve in the direction sought with a large enough effect; inconclusive = small, poorly fitted or top-dose-only effect, or another doubt; inactive = no such curve, though single readings can be large; an effect the other way counts as inactive or inconclusive.

SMILES | SW480 rerep | KB-3-1 cytotox | KCNH2 3.1 inh | KB-V1 cytotox | hERG WT inh | MCF10A rereplic
Cc1noc(C)c1CSCC(=O)NCCN1C(=O)S/C(=C\c2ccccc2F)C1=O | -28% | i | -1 | i | 3 | 17%
COc1cccc(N2CCN(C(=O)c3cn(Cc4ccccc4)nc3-c3cccnc3)CC2)c1 | 4.1µM* | 1.8µM* | -12 | ? | 3 | 5.2µM*
COc1ccccc1[C@@H]1C(c2cccc(Cl)c2)=NN(c2ccccc2)[C@H]1C(=O)N1CCOC1=O | 2.6µM* | ? | -15 | i | 1 | ?
CC1CCCN(c2nc(NCc3ccco3)nc(N)c2[N+](=O)[O-])C1 (stereo not given) | . | i | -16 | 15µM* | 3 | 23%
CCOc1ccc(/C=C/C2=NNC(=O)CC2)cc1 | 15% | i | 4 | 1.8µM* | -3 | 1%
Cc1ccc(-n2nnc3c(SCC(=O)NCc4ccco4)ncnc32)cc1 | 8% | ? | -1 | ? | -3 | 23µM*
Cc1nc(NC(=O)c2ccccc2)sc1-c1csc(N)n1 | -1% | 3.7µM* | -3 | ? | 5 | 16µM*
O=C(Cn1c(=O)oc2cc(S(=O)(=O)N3CCCCC3)ccc21)N1CCCCC1 | -4% | i | -106* | i | -22 | -5%
Cc1ccc(N(C(=O)c2ccco2)C(C(=O)NC2CCCC2)c2cccnc2)cc1 (stereo not given) | -66% | i | 10 | i | 10 | -1%
Cn1c(=O)c2c(nc(SCC(=O)NCc3ccco3)n2C)n(C)c1=O | -14% | i | 1 | i | -2 | -17%
Cc1cc(N2CCCC(C(=O)Nc3cccc(Cl)c3)C2)n2ncnc2n1 (stereo not given) | -1% | i | 0 | ? | -10 | 1%
CC(C)N1C(=O)/C(=C\c2nc3ccccc3c(=O)[nH]2)c2ccccc21 | ? | 18µM* | 2 | i | 29 | ?
CSc1ccc(CN2CCC(n3nccc3NC(=O)CCCc3ccccc3)CC2)cc1 | ? | ? | -114* | ? | -112* | ?
COC(=O)c1ccc(N=C2SCC(=O)N2C)cc1 | ? | i | 11 | i | -12 | -27%
COc1cc(OC)cc(C(=O)NC(C(=O)N2CCc3ccccc3C2)C(C)C)c1 (stereo not given) | 18µM* | ? | -3 | ? | -14 | ?
CCOC(=O)C1(Cc2ccccc2C)CCCN(C(=O)COC)C1 (stereo not given) | -2% | ? | -107* | i | 7 | 0%
COc1cc(OC)cc(-c2cc3nc(C)c(CCC(=O)O)c(C)n3n2)c1 | 0% | i | -11 | i | 7 | 18µM*
COc1ccc(-n2cc(C(=O)Oc3cc(C)cc(C)c3)c3ccccc3c2=O)cc1 | . | i | . | i | . | .
O=C(Nc1ccccc1)c1ccc(CSc2ncccn2)cc1 | -4% | i | 3 | i | -3 | 2%
O=C(NCc1nc2ccccc2[nH]1)C1=C[C@@H](c2ccccc2)C[C@@H](OCCCCO)O1 | -1% | i | -17 | i | 36 | 1%
COc1ccc(OC)c(NC(=O)c2ccccc2SC)c1 | -1% | i | -14 | 18µM* | -1 | 2%
CCOC(=O)C(=Cc1ccc(N(C)C)cc1)C(=O)c1ccccc1 | . | i | . | i | . | .
N=c1ccn(Cc2ccc(Cl)cc2Cl)cc1 | -3% | 6.5µM* | 4 | i | -7 | 7%
